Measured values from PubChem BioAssay (EPA / NIEHS).
Inconclusive results are not listed. The source made the active and inactive calls. The calls were made as follows, unless noted: active = hit-call score of the fitted dose curve at least 0.9, where 1 is the maximum; inconclusive = response in the unintended direction; inactive = score below 0.9.

How the values were obtained:
[1] = target: Bile acid receptor (Homo sapiens) (UniProt Q96RI1); experiment: ATG_IR1_CIS: Attagene CIS-FACTORIAL HepG2 Assay for human Nuclear Receptor Subfamily 1 Group H Member 4 (NR1H4), IR1 submotif (AID 2282946; active = hit-call score of the fitted dose curve at least 0.9, where 1 is the maximum; inactive = score below 0.9); details: IR1 reporter transcription, actives raise or lower the signal
Bile acid receptor (Homo sapiens), sequence (Q96RI1 whole entry, looked up): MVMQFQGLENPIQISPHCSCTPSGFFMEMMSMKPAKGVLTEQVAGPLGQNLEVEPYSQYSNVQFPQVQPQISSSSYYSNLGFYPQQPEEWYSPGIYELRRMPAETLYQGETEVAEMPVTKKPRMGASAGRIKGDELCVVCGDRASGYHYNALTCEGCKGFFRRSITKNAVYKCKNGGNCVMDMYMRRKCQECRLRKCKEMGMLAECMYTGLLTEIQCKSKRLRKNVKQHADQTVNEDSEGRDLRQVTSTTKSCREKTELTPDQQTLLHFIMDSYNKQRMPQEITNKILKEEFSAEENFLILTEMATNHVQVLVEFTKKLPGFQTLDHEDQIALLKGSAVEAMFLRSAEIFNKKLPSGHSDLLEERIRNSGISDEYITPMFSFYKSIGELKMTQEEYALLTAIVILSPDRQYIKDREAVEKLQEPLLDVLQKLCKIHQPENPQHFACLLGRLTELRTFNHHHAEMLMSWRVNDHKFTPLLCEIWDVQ
Summary of the method: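 Transient MRTU transfection, HepG2; 24 h dosing; RNA → RT-PCR → 6-FAM primer extension → HpaI digest → capillary electrophoresis fluorescence. Gain/loss of signal fitted relative to DMSO.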

[2] = target: Oxysterols receptor LXR-alpha (Homo sapiens) (UniProt Q13133); experiment: ATG_LXRa_TRANS: Attagene TRANS-FACTORIAL HepG2 Assay for human Liver X Receptor alpha (LXRa) (AID 2282980); details: HepG2 Attagene TRANS reporter, LXRa transactivation
Oxysterols receptor LXR-alpha (Homo sapiens), sequence (Q13133 whole entry, looked up, the tested form may be a part): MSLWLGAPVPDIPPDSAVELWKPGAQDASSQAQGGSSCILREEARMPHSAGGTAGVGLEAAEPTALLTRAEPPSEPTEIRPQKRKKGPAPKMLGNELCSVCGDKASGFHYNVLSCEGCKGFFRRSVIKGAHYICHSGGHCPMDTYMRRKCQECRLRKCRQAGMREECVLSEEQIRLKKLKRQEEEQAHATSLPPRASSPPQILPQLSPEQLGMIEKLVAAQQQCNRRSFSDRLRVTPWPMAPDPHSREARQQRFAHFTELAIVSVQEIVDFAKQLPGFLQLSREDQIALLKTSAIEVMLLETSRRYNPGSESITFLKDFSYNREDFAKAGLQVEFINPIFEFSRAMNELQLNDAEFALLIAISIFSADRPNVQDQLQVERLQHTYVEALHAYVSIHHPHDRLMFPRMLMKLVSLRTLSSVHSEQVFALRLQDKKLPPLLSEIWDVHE
Summary of the method: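 Chemical-induced reporter mRNA measured by RT-PCR with fluorescent labelling and capillary electrophoresis after 24 h dosing of transiently transfected HepG2 cells expressing exogenous NR-Gal4 chimeras; increases scored against DMSO baseline.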

[3] = target: Oxysterols receptor LXR-beta (Homo sapiens) (UniProt P55055); experiment: ATG_LXRb_TRANS: Attagene TRANS-FACTORIAL HepG2 Assay for human Liver X Receptor beta (LXRb) (AID 2282981); details: HepG2 Attagene TRANS GAL4-LXRb reporter, mRNA
Summary of the method: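 HepG2 cells transiently transfected with multiple reporter transcription units carrying chimeric NR-Gal4 proteins acting on GAL4-UAS reporters; compound exposure 24 h. Reporter mRNA quantified by RT-PCR, 6-FAM labelling, HpaI digestion and capillary electrophoresis; gain of signal versus DMSO.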

[4] = target: human Peroxisome Proliferator-activated Receptor alpha (PPARa), PPARA (gene 5465) (UniProt Q07869); experiment: ATG_PPARa_TRANS: Attagene TRANS-FACTORIAL HepG2 Assay for human Peroxisome Proliferator-activated Receptor alpha (PPARa) (AID 2283001);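 as to AC50: potency for gain of reporter signal over DMSO so agonist or activator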
human Peroxisome Proliferator-activated Receptor alpha (PPARa), PPARA (gene 5465), sequence (Q07869 whole entry, looked up, the tested form may be a part): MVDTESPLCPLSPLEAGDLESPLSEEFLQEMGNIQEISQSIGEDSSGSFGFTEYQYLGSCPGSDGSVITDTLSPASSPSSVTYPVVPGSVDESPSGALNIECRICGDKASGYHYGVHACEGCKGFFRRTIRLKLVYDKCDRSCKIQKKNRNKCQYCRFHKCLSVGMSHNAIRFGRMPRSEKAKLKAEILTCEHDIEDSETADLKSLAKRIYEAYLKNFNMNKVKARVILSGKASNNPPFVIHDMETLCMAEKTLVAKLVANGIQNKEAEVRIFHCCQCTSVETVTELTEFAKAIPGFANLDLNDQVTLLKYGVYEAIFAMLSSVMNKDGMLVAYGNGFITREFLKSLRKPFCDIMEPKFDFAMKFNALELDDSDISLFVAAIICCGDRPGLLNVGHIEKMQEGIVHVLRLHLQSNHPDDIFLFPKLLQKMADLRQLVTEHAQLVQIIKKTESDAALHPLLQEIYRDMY
Summary of the method: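 HepG2 cells transiently transfected with multiplexed GAL4-UAS reporter units and chimeric NR-Gal4 constructs were dosed for 24 h. Reporter mRNA was measured by RT-PCR with fluorescent labelling and capillary electrophoresis; gain of signal fitted against DMSO.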

[5] = target: human Peroxisome Proliferator-activated Receptor delta (PPARd), PPARD (gene 5467) (UniProt Q03181); experiment: ATG_PPARd_TRANS: Attagene TRANS-FACTORIAL HepG2 Assay for human Peroxisome Proliferator-activated Receptor delta (PPARd) (AID 2283002)
Summary of the method: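 Multiplexed trans-activation format: HepG2 liver cells expressing exogenous NR-Gal4 chimeras and GAL4-UAS reporters were exposed for 24 h. Reporter mRNA was detected by RT-PCR with capillary electrophoresis fluorescence; activity fitted as gain of signal relative to DMSO.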

[6] = target: human RAR-related Orphan Receptor gamma (RORg), RORC (gene 6097) (UniProt P51449); experiment: ATG_RORg_TRANS: Attagene TRANS-FACTORIAL HepG2 Assay for human RAR-related Orphan Receptor gamma (RORg) (AID 2283011);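 as to AC50: potency for induction of reporter transcripts above DMSO so activators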
human RAR-related Orphan Receptor gamma (RORg), RORC (gene 6097), sequence (P51449 whole entry, looked up, the tested form may be a part): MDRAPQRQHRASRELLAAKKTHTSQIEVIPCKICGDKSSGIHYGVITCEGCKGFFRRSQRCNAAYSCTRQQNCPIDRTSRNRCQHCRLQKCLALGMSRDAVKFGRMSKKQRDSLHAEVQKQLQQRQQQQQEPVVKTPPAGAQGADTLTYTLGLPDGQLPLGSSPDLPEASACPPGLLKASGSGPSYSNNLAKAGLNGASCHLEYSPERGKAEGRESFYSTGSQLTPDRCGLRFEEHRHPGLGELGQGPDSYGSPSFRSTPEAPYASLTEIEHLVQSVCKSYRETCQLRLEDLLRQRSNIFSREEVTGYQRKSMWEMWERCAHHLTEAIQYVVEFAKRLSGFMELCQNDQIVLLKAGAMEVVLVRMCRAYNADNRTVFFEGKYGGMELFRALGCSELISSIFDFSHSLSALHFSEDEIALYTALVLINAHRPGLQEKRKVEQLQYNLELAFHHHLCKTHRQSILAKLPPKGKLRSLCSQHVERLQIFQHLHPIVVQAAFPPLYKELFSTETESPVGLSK
Summary of the method: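 Reporter transcripts from a transfected RORg-GAL4 chimera in HepG2 cells were quantified 24 h after dosing by RT-PCR, 6-FAM labelling, HpaI digestion and capillary electrophoresis; increases over DMSO baseline were fitted.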

[7] = target: human Thyroid Receptor alpha (THRa1), THRA (gene 7067) (UniProt P10827); experiment: ATG_THRa1_TRANS: Attagene TRANS-FACTORIAL HepG2 Assay for human Thyroid Receptor alpha (THRa1) (AID 2283014)
human Thyroid Receptor alpha (THRa1), THRA (gene 7067), sequence (P10827 whole entry, looked up, the tested form may be a part): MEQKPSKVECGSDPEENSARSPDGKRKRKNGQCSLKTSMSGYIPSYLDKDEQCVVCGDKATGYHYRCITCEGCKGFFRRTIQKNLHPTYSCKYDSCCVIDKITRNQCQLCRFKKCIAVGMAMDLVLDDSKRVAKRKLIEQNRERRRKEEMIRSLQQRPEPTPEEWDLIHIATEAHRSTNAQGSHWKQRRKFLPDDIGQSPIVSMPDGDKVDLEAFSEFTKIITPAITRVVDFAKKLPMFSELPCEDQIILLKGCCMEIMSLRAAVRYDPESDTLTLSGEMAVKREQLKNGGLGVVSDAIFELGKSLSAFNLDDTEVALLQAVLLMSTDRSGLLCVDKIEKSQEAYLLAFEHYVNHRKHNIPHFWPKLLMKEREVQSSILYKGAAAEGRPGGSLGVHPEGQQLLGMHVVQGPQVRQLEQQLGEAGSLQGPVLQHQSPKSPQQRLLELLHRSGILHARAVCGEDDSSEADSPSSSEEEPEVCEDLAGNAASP
Summary of the method: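 Transcripts from GAL4-UAS-driven reporters, measured after 24 h compound exposure by RT-PCR plus capillary electrophoresis of 6-FAM-labeled fragments, were fitted for gain of signal relative to DMSO. Cells: transiently transfected HepG2 expressing NR-Gal4 chimeras.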

[8] = TOX21_p53_BLA_p2_viability: Viability Assessment in the Tox21 HCT-116 p53 Agonism Beta-lactamase Assay, Phase 2 (AID 2283591);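 also: compound exposure lasted 16 h at 37 °C; actives lower the ATP signal meaning cytotoxicity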
Summary of the method: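 HCT-116 p53-bla cells (4000/well) rested 5 h at 37C, then received compounds in DMSO (217-fold dilution) for 16 h at 37C, 5% CO2. After the CCF4 read, CellTiter-Glo was added; ATP luminescence was read after 30 min at room temperature.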

[9] = target: Cellular tumor antigen p53 (Homo sapiens) (UniProt P04637); experiment: TOX21_p53_BLA_p2_ratio: Tox21 HCT-116 p53 Agonism Beta-lactamase Assay, Ratio, Phase 2 (AID 2283592)
Cellular tumor antigen p53 (Homo sapiens), sequence (P04637 whole entry, looked up): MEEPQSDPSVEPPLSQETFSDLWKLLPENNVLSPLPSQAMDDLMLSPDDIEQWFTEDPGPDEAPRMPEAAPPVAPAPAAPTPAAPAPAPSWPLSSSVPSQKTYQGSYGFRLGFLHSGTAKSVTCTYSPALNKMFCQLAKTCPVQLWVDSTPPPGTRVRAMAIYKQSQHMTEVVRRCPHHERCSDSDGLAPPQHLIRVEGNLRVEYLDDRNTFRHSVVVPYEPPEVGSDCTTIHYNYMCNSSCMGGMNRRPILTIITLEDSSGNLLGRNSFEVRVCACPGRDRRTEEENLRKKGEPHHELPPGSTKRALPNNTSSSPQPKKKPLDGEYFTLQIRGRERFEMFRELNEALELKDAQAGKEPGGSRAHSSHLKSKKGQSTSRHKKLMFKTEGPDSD
Summary of the method: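 Gain-of-signal p53 agonism was scored from the beta-lactamase FRET ratio (460/530 nm, 405 nm excitation) in HCT116 cells treated 16 h at 37C, 5% CO2, with DMSO serving as negative control and baseline.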

[10] = TOX21_p53_BLA_p3_viability: Viability Assessment in the Tox21 HCT-116 p53 Agonism Beta-lactamase Assay, Phase 3 (AID 2283593);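 also: cells exposed to compound for 16 h before reading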
Summary of the method: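 HCT-116 cells (4000/well) rested 5 h at 37C, then got DMSO compounds by pin tool (217-fold dilution) for 16 h at 37C, 5% CO2. After the bla read, CellTiter-Glo was added and luminescence read at 30 min, room temperature.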

[11] = TOX21_p53_BLA_p5_viability: Viability Assessment in the Tox21 HCT-116 p53 Agonism Beta-lactamase Assay, Phase 5 (AID 2283600)
Summary of the method: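 After the 460/530 nm beta-lactamase measurement, the wells received an ATP-detection luciferase reagent; signal was read 30 min later at RT. Compound treatment lasted 16 h on cells pre-incubated 5 h post-seeding.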

[12] = target: Nuclear receptor subfamily 1 group I member 3 (Homo sapiens) (UniProt Q14994); experiment: ATG_CAR_TRANS: Attagene TRANS-FACTORIAL HepG2 Assay for human Constitutive Androstane Receptor (CAR) (AID 2282969); details: HepG2 Attagene TRANS-FACTORIAL CAR reporter;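 also: activators raise reporter mRNA above DMSO so AC50 marks induction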
Nuclear receptor subfamily 1 group I member 3 (Homo sapiens), sequence (Q14994 whole entry, looked up, the tested form may be a part): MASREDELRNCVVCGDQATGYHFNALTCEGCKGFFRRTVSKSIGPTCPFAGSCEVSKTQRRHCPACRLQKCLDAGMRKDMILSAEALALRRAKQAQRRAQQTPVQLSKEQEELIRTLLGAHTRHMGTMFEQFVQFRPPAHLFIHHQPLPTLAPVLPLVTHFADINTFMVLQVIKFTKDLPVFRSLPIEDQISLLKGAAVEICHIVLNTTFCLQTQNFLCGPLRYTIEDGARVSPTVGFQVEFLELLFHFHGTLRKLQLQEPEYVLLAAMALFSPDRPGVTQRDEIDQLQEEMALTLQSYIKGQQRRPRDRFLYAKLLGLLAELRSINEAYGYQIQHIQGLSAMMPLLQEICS
Summary of the method: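 HepG2 cells transiently transfected with multiplexed GAL4-UAS reporter units expressing chimeric NR-Gal4 proteins; compound exposure 24 h. Reporter mRNA measured by RT-PCR, 6-FAM labelling, HpaI digestion and capillary electrophoresis; gain-of-signal fitted against DMSO baseline.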

[13] = ATG_GAL4_TRANS: Attagene TRANS-FACTORIAL HepG2 Assay for GAL4 (Internal Marker) (AID 2282976); details: HepG2 Attagene TRANS GAL4 internal marker reporter
Summary of the method: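 In transfected human HepG2 liver cells dosed 24 h, GAL4 reporter mRNA serves as a baseline marker. Detection by RT-PCR with fluorescent capillary electrophoresis, activity fitted upward relative to DMSO.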

[14] = target: human Vitamin D Receptor (VDR), VDR (gene 7421) (UniProt P11473); experiment: ATG_VDR_TRANS: Attagene TRANS-FACTORIAL HepG2 Assay for human Vitamin D Receptor (VDR) (AID 2283022)
human Vitamin D Receptor (VDR), VDR (gene 7421), sequence (P11473 whole entry, looked up, the tested form may be a part): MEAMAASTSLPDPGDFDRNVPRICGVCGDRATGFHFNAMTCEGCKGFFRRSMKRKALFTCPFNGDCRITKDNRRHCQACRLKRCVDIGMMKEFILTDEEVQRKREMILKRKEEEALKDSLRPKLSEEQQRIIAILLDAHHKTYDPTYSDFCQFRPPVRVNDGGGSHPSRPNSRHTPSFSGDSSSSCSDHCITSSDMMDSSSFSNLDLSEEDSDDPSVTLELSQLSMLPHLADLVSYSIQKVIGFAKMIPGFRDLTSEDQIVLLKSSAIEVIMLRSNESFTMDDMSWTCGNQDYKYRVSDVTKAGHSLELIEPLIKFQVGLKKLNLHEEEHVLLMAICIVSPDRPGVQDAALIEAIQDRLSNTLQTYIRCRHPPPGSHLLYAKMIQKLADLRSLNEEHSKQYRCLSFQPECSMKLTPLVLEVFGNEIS
Summary of the method: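 Transactivation by an exogenous VDR-Gal4 chimera in transiently transfected HepG2 cells was measured as reporter transcript level 24 hours after chemical treatment. RT-PCR products were analysed by capillary electrophoresis and fitted in the positive direction relative to DMSO.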

[15] = ATG_M_19_TRANS: Attagene TRANS-FACTORIAL HepG2 Assay for M19 Transcription Factor (Internal Marker) (AID 2282974); details: HepG2 Attagene TRANS-FACTORIAL M19 internal marker reporter
Summary of the method: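 Fluorescence of 6-FAM-labelled reporter cDNA fragments, separated by capillary electrophoresis, served as the readout. These derived from HepG2 cells carrying transfected GAL4-UAS reporter units after 24 h dosing, with DMSO as negative control.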

[16] = target: Peroxisome proliferator-activated receptor gamma (Homo sapiens) (UniProt P37231); experiment: OT_PPARg_PPARgSRC1_0480: Odyssey Thera (OT) 8-hour Protein-Complementation Assay for Peroxisome Proliferator-activated Receptor Gamma / SRC-1 Co-activator (AID 2283387);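 also: nuclear to cytoplasmic split Venus YFP fluorescence ratio reporting PPARg SRC-1 interaction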
Peroxisome proliferator-activated receptor gamma (Homo sapiens), sequence (P37231 whole entry, looked up, the tested form may be a part): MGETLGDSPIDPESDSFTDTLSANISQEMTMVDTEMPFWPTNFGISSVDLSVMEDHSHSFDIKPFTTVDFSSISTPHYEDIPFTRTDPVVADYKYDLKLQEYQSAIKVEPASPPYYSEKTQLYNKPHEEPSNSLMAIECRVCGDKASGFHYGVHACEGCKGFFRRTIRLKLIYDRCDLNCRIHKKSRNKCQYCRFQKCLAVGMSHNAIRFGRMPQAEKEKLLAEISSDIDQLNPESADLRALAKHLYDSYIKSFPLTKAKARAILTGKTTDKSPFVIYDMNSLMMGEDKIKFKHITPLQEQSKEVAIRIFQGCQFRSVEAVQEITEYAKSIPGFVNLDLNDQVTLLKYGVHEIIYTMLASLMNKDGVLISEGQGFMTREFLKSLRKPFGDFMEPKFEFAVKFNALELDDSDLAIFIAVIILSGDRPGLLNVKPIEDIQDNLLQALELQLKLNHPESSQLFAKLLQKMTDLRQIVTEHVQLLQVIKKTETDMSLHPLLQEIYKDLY
Summary of the method: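 Split-YFP (IFP1/IFP2) PPARg/SRC-1 reporter, HEK293T, 37 °C, 5% CO2; 8 h compound; formaldehyde fix + Draq5; high-content imaging, N/C ratio, ≥350 cells/image, positive direction vs DMSO.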

[17] = target: Peroxisome proliferator-activated receptor gamma (Homo sapiens) (UniProt P37231); experiment: OT_PPARg_PPARgSRC1_1440: Odyssey Thera (OT) 24-hour Protein-Complementation Assay for Peroxisome Proliferator-activated Receptor Gamma/ SRC-1 Co-activator (AID 2283388);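 also: nuclear to cytoplasmic ratio of reconstituted Venus YFP fluorescence in fixed imaged cells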
Summary of the method: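 Readout is the 488 nm N/C fluorescence ratio from fixed, Draq5-stained HEK293T cells after 24 h compound exposure. Cells carried transiently transfected PPARg and SRC-1 fused to Venus fragments, transfected 48 h before treatment.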

[18] = TOX21_p53_BLA_p4_viability: Viability Assessment in the Tox21 HCT-116 p53 Agonism Beta-lactamase Assay, Phase 4 (AID 2283597);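 also: hits lower the luminescence signal meaning cytotoxicity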
Summary of the method: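 Following a 16 h exposure at 37C, the treated HCT116 wells were first read for the FRET ratio. They were then lysed with CellTiter-Glo, and ATP luminescence was recorded after 30 min at room temperature.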

[19] = ACEA_ER_AUC_viability: ACEA Biosciences xCELLigence Real-Time Cell Analysis on Estrogen Receptor Agonism for Viability (AID 2283782);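 also: continuous compound exposure with impedance area under curve over 80 h; hit means loss of impedance signal meaning reduced cell growth or viability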
Summary of the method: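 T-47D human breast cells in phenol red-free RPMI1640 with 10% charcoal-stripped FBS were dosed with an 8-point 1:4 dilution series from 100 uM top final concentration, in duplicate. Impedance-based growth was followed for 80 h; AUC analysed versus DMSO.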

[20] = target: Nuclear receptor subfamily 4 group A member 2 (Homo sapiens) (UniProt P43354); experiment: ATG_NURR1_TRANS: Attagene TRANS-FACTORIAL HepG2 Assay for human Nuclear Receptor Related Protein 1 (NURR1) (AID 2282985); details: HepG2 Attagene TRANS reporter, mRNA readout
Nuclear receptor subfamily 4 group A member 2 (Homo sapiens), sequence (P43354 whole entry, looked up, the tested form may be a part): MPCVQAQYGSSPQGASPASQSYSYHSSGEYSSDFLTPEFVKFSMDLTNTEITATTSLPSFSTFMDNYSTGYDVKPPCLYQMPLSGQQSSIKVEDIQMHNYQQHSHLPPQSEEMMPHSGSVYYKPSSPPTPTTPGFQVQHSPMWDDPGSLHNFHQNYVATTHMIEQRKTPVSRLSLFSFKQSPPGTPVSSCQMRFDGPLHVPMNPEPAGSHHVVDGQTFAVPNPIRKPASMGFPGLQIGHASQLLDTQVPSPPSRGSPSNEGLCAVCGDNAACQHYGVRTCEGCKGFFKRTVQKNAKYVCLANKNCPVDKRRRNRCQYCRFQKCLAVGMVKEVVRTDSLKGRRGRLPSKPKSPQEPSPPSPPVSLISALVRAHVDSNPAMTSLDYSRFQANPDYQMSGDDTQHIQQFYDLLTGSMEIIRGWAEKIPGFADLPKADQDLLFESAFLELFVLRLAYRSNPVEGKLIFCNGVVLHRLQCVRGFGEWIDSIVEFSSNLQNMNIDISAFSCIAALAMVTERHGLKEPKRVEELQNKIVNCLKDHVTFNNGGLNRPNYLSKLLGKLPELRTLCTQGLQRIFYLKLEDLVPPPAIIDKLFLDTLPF
Summary of the method: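 HepG2 cells transiently transfected with GAL4-UAS reporter units and chimeric NR-Gal4 constructs; chemical exposure 24 h. Reporter mRNA quantified by RT-PCR, fluorescent labelling and capillary electrophoresis; gain of signal fitted relative to DMSO baseline.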

## O=[N+]([O-])c1cc(C(F)(F)F)c(Cl)c([N+](=O)[O-])c1Cl
[1]
  outcome: inactive
[2]
  outcome: inactive
[3]
  outcome: inactive
[4]
  AC50: 52.5 µM (active)
[5]
  AC50: 41.1 µM (active)
[6]
  AC50: 7.97 µM (active)
[7]
  outcome: inactive
[8]
  AC50: 35.2 µM (active)
[9]
  AC50: 13.3 µM (active)
[10]
  AC50: 35.6 µM (active)
[11]
  AC50: 46.1 µM (active)

## ClCC(Cl)Cl
[12]
  outcome: inactive
[13]
  outcome: inactive
[4]
  outcome: inactive
[6]
  outcome: inactive
[14]
  outcome: inactive
[8]
  outcome: inactive
[9]
  outcome: inactive
[10]
  outcome: inactive
[11]
  outcome: inactive

## CCCC=NO
[1]
  outcome: inactive
[12]
  outcome: inactive
[15]
  outcome: inactive
[13]
  outcome: inactive
[2]
  outcome: inactive
[3]
  outcome: inactive
[4]
  outcome: inactive
[6]
  outcome: inactive
[7]
  outcome: inactive
[16]
  outcome: inactive
[17]
  outcome: inactive
[8]
  outcome: inactive
[9]
  outcome: inactive
[10]
  outcome: inactive
[18]
  outcome: inactive
[11]
  outcome: inactive
[19]
  outcome: inactive

## O=C=Nc1ccccc1
[12]
  outcome: inactive
[15]
  outcome: inactive
[13]
  outcome: inactive
[3]
  outcome: inactive
[14]
  outcome: inactive
[16]
  outcome: inactive
[17]
  outcome: inactive
[19]
  outcome: inactive

## Cc1ccc(N(SC(F)(Cl)Cl)S(=O)(=O)N(C)C)cc1
[1]
  outcome: inactive
[2]
  outcome: inactive
[20]
  outcome: inactive
[5]
  outcome: inactive
[7]
  outcome: inactive
[14]
  outcome: inactive
[8]
  outcome: inactive
[9]
  outcome: inactive
[18]
  AC50: 87.1 µM (active)
[11]
  outcome: inactive

## CSc1nc(N=[N+]=[N-])nc(NC(C)C)n1
[15]
  outcome: inactive
[2]
  outcome: inactive
[3]
  outcome: inactive
[5]
  outcome: inactive
[7]
  outcome: inactive
[14]
  outcome: inactive
[10]
  outcome: inactive
[18]
  outcome: inactive

## COC(=O)c1ccccc1S(=O)(=O)NC(=O)Nc1nc(C)cc(C)n1
[15]
  outcome: inactive
[2]
  outcome: inactive
[20]
  outcome: inactive
[4]
  outcome: inactive
[14]
  outcome: inactive
[19]
  outcome: inactive

## CC1CCCC1.[C-]#[O+].[C-]#[O+].[C-]#[O+].[Mn]
[12]
  outcome: inactive
[15]
  outcome: inactive
[3]
  outcome: inactive
[4]
  outcome: inactive
[7]
  outcome: inactive
[14]
  outcome: inactive
[16]
  outcome: inactive
[17]
  outcome: inactive
[8]
  outcome: inactive
[9]
  outcome: inactive
[10]
  outcome: inactive
[18]
  outcome: inactive
[11]
  outcome: inactive

## O=C1Nc2ccc(Cl)cc2C(c2ccccc2)=NC1O (stereo not drawn)
[2]
  outcome: inactive
[3]
  outcome: inactive
[4]
  outcome: inactive
[5]
  outcome: inactive
[7]
  outcome: inactive
[14]
  outcome: inactive
[16]
  outcome: inactive
[17]
  outcome: inactive
[8]
  outcome: inactive
[9]
  outcome: inactive
[10]
  outcome: inactive
[18]
  outcome: inactive
[11]
  outcome: inactive

## N#Cc1cc(I)c(O)c(I)c1
[12]
  outcome: inactive
[15]
  outcome: inactive
[13]
  outcome: inactive
[3]
  outcome: inactive
[4]
  AC50: 8.29 µM (active)
[7]
  outcome: inactive
[14]
  outcome: inactive
[8]
  outcome: inactive
[9]
  AC50: 9.91 µM (active)
[10]
  outcome: inactive
[18]
  outcome: inactive
[11]
  outcome: inactive

## C=CC(=O)OC
[1]
  outcome: inactive
[12]
  outcome: inactive
[13]
  outcome: inactive
[3]
  outcome: inactive
[20]
  outcome: inactive
[4]
  outcome: inactive
[6]
  outcome: inactive
[7]
  outcome: inactive
[14]
  outcome: inactive
[8]
  outcome: inactive
[9]
  outcome: inactive
[10]
  outcome: inactive
[11]
  outcome: inactive

## Cc1ccc(OP(=O)(Oc2ccc(C)cc2)Oc2ccc(C)cc2)cc1 (tested in a mixture with another compound)
[15]
  outcome: inactive
[16]
  outcome: inactive
[17]
  outcome: inactive
[8]
  outcome: inactive
[9]
  outcome: inactive
[18]
  outcome: inactive
[11]
  outcome: inactive
[19]
  outcome: inactive
